Assay results from PubChem BioAssay AID1159580 (chemical genetic matrix, 2015).
Out of some 5,500 compounds screened, about 2,000 (36%) were called active. Not shown: some 18% with an inconclusive outcome. No stated cut-off is given here; in the data, active means normalized growth mostly below about 0.91 (no sharp cut-off); inconclusive means no clear call, values can overlap the other calls; inactive means mostly above about 0.92. This is one part of the list.

Assay: chemical genetic growth profiling, strain panel (AID 1159580);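 further: tested at 20 µM; growth read once vehicle control cultures reached saturation at 30 °C; 1 = growth at the plate median or of vehicle wells; lower values mean less growth of the strain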
Conditions: S. cerevisiae deletion strains, growth OD
[1] = locus YAL021C, strain ccr4, hits give low values
[2] = locus YAL026C, strain drs2, hits give low values
[3] = locus YAL030W, strain snc1, hits give low values
[4] = locus YBL061C, strain skt5, hits give low values
[5] = locus YBR009C, strain hhf1, hits give low values
[6] = locus YBR023C, strain chs3, hits give low values
[7] = locus YBR171W, strain sec66, hits give low values
[8] = locus YBR231C, strain swc5, hits give low values
[9] = locus YBR279W, strain paf1, hits give low values
[10] = locus YCL011C, strain gbp2, hits give low values
[11] = locus YCL016C, strain dcc1, hits give low values
[12] = locus YCL061C, strain MRC1, hits give low values
[13] = locus YCL069W, strain vba3, hits give low values
[14] = locus YCR088W, strain abp1, hits give low values
[15] = locus YDL005C, strain med2, hits give low values
[16] = locus YDL040C, strain nat1, hits give low values
[17] = locus YDR001C, strain nth1, hits give low values
[18] = locus YDR069C, strain doa4, hits give low values
[19] = locus YDR137W, strain rgp1, hits give low values
[20] = locus YDR159W, strain sac3, hits give low values
[21] = locus YDR297W, strain sur2, hits give low values
[22] = locus YDR334W, strain swr1, hits give low values
[23] = locus YDR335W, strain msn5, hits give low values
[24] = locus YDR392W, strain spt3, hits give low values
[25] = locus YEL003W, strain gim4, hits give low values
[26] = locus YEL037C, strain rad23, hits give low values
[27] = locus YEL061C, strain CIN8 (second series), hits give low values
[28] = locus YER015W, strain faa2, hits give low values
[29] = locus YER016W, strain bim1, hits give low values
[30] = locus YER111C, strain swi4, hits give low values
[31] = locus YER155C, strain BEM2 (second series), hits give low values
[32] = locus YFR010W, strain ubp6, hits give low values
[33] = locus YGL167C, strain pmr1, hits give low values
[34] = locus YGL173C, strain kem1, hits give low values
[35] = locus YGL227W, strain vid30, hits give low values
[36] = locus YGL240W, strain doc1, hits give low values
[37] = locus YGL253W, strain hxk2, hits give low values
[38] = locus YHR013C, strain ard1, hits give low values
[39] = locus YHR027C, strain rpn1, hits give low values
[40] = locus YHR030C, strain SLT2, hits give low values
[41] = locus YHR079C, strain IRE1, hits give low values
[42] = locus YHR142W, strain chs7, hits give low values
[43] = locus YJL092W, strain hpr5, hits give low values
[44] = locus YJL095W, strain BCK1 (second series), hits give low values
[45] = locus YJL095W, strain BCK1, hits give low values
[46] = locus YJL115W, strain asf1, hits give low values
[47] = locus YJL129C, strain trk1, hits give low values
[48] = locus YJL154C, strain vps35, hits give low values
[49] = locus YJL164C, strain tpk1, hits give low values
[50] = locus YJL166W, strain qcr8, hits give low values
[51] = locus YJL187C, strain SWE1, hits give low values
[52] = locus YJR066W, strain TOR1, hits give low values
[53] = locus YKL160W, strain elf1, hits give low values
[54] = locus YKR026C, strain gcn3, hits give low values
[55] = locus YKR091W, strain srl3, hits give low values
[56] = locus YLL001W, strain dnm1, hits give low values
[57] = locus YLL026W, hits give low values
[58] = locus YLL041C, strain sdh2, hits give low values
[59] = locus YLR027C, strain aat2, hits give low values
[60] = locus YLR113W, strain HOG1, hits give low values
[61] = locus YLR221C, strain rsa3, hits give low values
[62] = locus YLR258W, strain gsy2, hits give low values
[63] = locus YLR262C, strain YPT6 (second series), hits give low values
[64] = locus YLR320W, strain mms22, hits give low values
[65] = locus YLR342W, strain FKS1, hits give low values
[66] = locus YLR357W, strain rsc2, hits give low values
[67] = locus YLR370C, strain arc18, hits give low values
[68] = locus YLR384C, strain iki3, hits give low values
[69] = locus YML120C, strain ndi1, hits give low values
[70] = locus YMR058W, strain fet3, hits give low values
[71] = locus YMR125W, strain sto1, hits give low values
[72] = locus YMR129W, hits give low values
[73] = locus YMR205C, strain PFK2, hits give low values
[74] = locus YMR231W, strain pep5, hits give low values
[75] = locus YNL071W, strain lat1, hits give low values
[76] = locus YNL183C, strain NPR1, hits give low values
[77] = locus YNL209W, strain ssb2, hits give low values
[78] = locus YNL248C, strain rpa49, hits give low values
[79] = locus YNL322C, strain KRE1 (second series), hits give low values
[80] = locus YNR049C, strain mso1, hits give low values
[81] = locus YOR001W, strain rrp6, hits give low values
[82] = locus YOR070C, strain gyp1, hits give low values
[83] = locus YOR080W, strain dia2, hits give low values
[84] = locus YOR083W, strain WHI5, hits give low values
[85] = locus YOR106W, strain vam3, hits give low values
[86] = locus YOR231W, strain MKK1, hits give low values
[87] = locus YOR265W, strain rbl2, hits give low values
[88] = locus YOR270C, strain vph1, hits give low values
[89] = locus YOR290C, strain snf2, hits give low values
[90] = locus YPL051W, strain arl3, hits give low values
[91] = locus YPL078C, strain atp4, hits give low values
[92] = locus YPL106C, strain sse1, hits give low values
[93] = locus YPL240C, strain hsp82, hits give low values
[94] = locus YPL256C, strain CLN2, hits give low values

Measured: normalized growth

C=CCSSCC=C
active: [41] 0.841 | [45] 0.822 | [86] 0.823
inactive: [1] 1.02 | [2] 1.04 | [3] 1.03 | [4] 1.03 | [5] 1.03 | [6] 1.02 | [7] 1.04 | [8] 1.04 | [9] 1.02 | [10] 1.04 | [11] 1.03 | [12] 1.03 | [13] 1.03 | [14] 1.04 | [15] 1.05 | [16] 1.03 | [17] 1.04 | [18] 1.03 | [19] 1.07 | [20] 1.08 | locus YDR195W, strain ref2 1.04 | [21] 1.03 | [22] 1.03 | [23] 1.04 | [24] 0.901 | [25] 1.03 | [26] 1.03 | [27] 1.02 | [28] 1.03 | [29] 1.03 | [30] 1.06 | [31] 0.951 | [32] 1.05 | [33] 1.04 | [34] 1.05 | [35] 1.05 | [36] 1.05 | [37] 1.04 | [38] 1.02 | [39] 1.04 | [40] 0.858 | [42] 1.02 | [43] 1.04 | [44] 1.03 | [46] 1.04 | [47] 1.03 | [48] 1.02 | [49] 1.01 | [50] 1.03 | [51] 1.03 | [52] 0.879 | [53] 1.01 | [54] 1.03 | [55] 1.03 | [56] 1.01 | [57] 1.03 | [58] 1.03 | [59] 1.03 | [60] 0.881 | [61] 1.01 | [62] 1.03 | [63] 1.03 | [64] 1.05 | [65] 1.04 | [66] 0.974 | [67] 1.04 | [68] 1.03 | [69] 1.02 | [70] 1.03 | [71] 1.01 | [72] 1.04 | [73] 1.05 | [74] 1.03 | [75] 0.923 | [76] 0.864 | [77] 1.03 | [78] 0.96 | [79] 1.04 | [80] 1.03 | [81] 1.01 | [82] 1.02 | [83] 1.04 | [84] 0.998 | [85] 1.04 | [87] 1.03 | [88] 1.05 | [89] 0.975 | [90] 1 | [91] 1.01 | [92] 1.07 | [93] 1.03 | [94] 0.862

C=CCSCC=C
inactive: [1] 0.972 | [2] 0.971 | [3] 0.962 | [4] 0.979 | [5] 0.981 | [6] 0.987 | [7] 0.965 | [8] 1.03 | [9] 0.992 | [10] 0.966 | [11] 0.975 | [12] 0.972 | [13] 0.98 | [14] 0.99 | [15] 0.985 | [16] 0.993 | [17] 0.96 | [18] 0.947 | [19] 0.971 | [20] 0.991 | locus YDR195W, strain ref2 0.961 | [21] 0.982 | [22] 0.935 | [23] 0.987 | [24] 0.916 | [25] 0.986 | [26] 0.972 | [27] 0.982 | [28] 0.958 | [29] 0.991 | [30] 0.966 | [31] 0.974 | [32] 0.953 | [33] 0.971 | [34] 0.941 | [35] 0.986 | [36] 0.981 | [37] 0.967 | [38] 0.957 | [39] 0.96 | [40] 1.03 | [41] 1.03 | [42] 0.934 | [43] 0.961 | [44] 0.996 | [45] 1.03 | [46] 0.938 | [47] 0.95 | [48] 0.978 | [49] 0.981 | [50] 0.977 | [51] 0.986 | [52] 0.931 | [53] 1 | [54] 0.989 | [55] 0.983 | [56] 0.966 | [57] 0.974 | [58] 0.975 | [59] 0.953 | [60] 1.02 | [61] 0.973 | [62] 0.989 | [63] 0.983 | [64] 0.995 | [65] 0.983 | [66] 0.963 | [67] 0.977 | [68] 0.99 | [69] 0.973 | [70] 0.97 | [71] 0.966 | [72] 0.979 | [73] 0.969 | [74] 0.98 | [75] 0.991 | [76] 0.94 | [77] 0.985 | [78] 0.98 | [79] 0.955 | [80] 0.964 | [81] 0.992 | [82] 0.976 | [83] 0.974 | [84] 0.989 | [85] 0.977 | [86] 1.02 | [87] 1.01 | [88] 0.945 | [89] 0.903 | [90] 0.991 | [91] 0.988 | [92] 0.943 | [93] 0.974 | [94] 1.03

C=CCSSSCC=C
inactive: [1] 0.962 | [2] 0.97 | [3] 0.989 | [4] 1 | [5] 0.957 | [6] 0.986 | [7] 0.994 | [8] 0.974 | [9] 0.991 | [10] 0.984 | [11] 1 | [12] 0.98 | [13] 0.973 | [14] 0.984 | [15] 0.97 | [16] 0.987 | [17] 0.988 | [18] 0.965 | [19] 0.984 | [20] 0.937 | locus YDR195W, strain ref2 0.944 | [21] 0.989 | [22] 0.966 | [23] 0.986 | [24] 0.782 | [25] 0.98 | [26] 0.958 | [27] 0.979 | [28] 0.976 | [29] 0.992 | [30] 0.991 | [32] 0.956 | [33] 0.983 | [34] 0.988 | [35] 0.995 | [36] 0.944 | [37] 0.987 | [38] 0.937 | [39] 1 | [42] 0.981 | [43] 0.966 | [44] 0.991 | [46] 0.975 | [47] 0.958 | [48] 0.979 | [49] 0.974 | [50] 0.976 | [51] 0.984 | [53] 0.995 | [54] 0.978 | [55] 0.983 | [56] 0.994 | [57] 0.991 | [58] 0.982 | [59] 0.972 | [61] 0.992 | [62] 0.999 | [63] 0.995 | [64] 0.967 | [65] 0.98 | [66] 0.891 | [67] 0.978 | [68] 1.01 | [69] 0.974 | [70] 0.975 | [71] 0.946 | [72] 0.98 | [73] 0.967 | [74] 0.978 | [77] 0.992 | [79] 0.974 | [80] 0.98 | [81] 0.96 | [82] 0.992 | [83] 0.972 | [84] 1 | [85] 0.949 | [87] 0.984 | [88] 0.941 | [89] 0.964 | [90] 0.979 | [91] 0.988 | [92] 0.976 | [93] 0.995
active: [31] 0.765 | [75] 0.847 | [78] 0.877
